Inconclusive results are not listed. Entries that show only a call come without a potency. Values without a mark were called inactive. The source made the active and inactive calls. The call rests on the fitted dose curve; in most records, active means well fitted activation curve with a large enough effect in the signal ratio in the repeat runs (not every such curve was filed as active); inconclusive means weak or mixed curves, or effect the other way; inactive means no such curve, though single readings can be large or run the other way; the % refers to the signal ratio.

Chain of Glucocorticoid receptor (Homo sapiens) (P04150 whole entry, looked up): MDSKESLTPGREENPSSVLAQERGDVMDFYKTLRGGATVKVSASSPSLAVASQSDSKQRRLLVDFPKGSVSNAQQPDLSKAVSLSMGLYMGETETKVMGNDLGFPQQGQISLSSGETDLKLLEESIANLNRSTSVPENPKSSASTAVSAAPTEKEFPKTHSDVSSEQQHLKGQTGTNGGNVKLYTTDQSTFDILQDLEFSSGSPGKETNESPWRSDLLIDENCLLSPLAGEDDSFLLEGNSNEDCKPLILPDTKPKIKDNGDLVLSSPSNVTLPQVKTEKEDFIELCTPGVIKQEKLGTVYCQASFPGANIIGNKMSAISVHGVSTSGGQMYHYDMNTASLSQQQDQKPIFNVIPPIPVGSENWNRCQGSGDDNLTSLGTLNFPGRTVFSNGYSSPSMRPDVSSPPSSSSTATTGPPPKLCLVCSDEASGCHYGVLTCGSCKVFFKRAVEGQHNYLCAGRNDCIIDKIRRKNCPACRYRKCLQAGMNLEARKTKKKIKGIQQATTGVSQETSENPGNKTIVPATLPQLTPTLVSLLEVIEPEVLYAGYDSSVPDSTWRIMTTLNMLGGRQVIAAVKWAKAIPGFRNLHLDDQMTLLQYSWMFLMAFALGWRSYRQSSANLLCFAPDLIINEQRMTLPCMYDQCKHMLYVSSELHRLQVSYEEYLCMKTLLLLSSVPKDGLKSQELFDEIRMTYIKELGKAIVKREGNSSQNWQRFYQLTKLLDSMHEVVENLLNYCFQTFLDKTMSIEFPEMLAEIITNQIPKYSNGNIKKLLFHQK

This test has as its target Glucocorticoid receptor (Homo sapiens) (UniProt P04150). In words: qHTS assay to identify small molecule agonists of the glucocorticoid receptor (GR) signaling pathway (AID 720691). Particulars: GR-bla HeLa, beta-lactamase reporter ratio, 18 h; series mostly up to 62.4 µM; activation: at the top concentration. The source says: U.S. Tox21 Program National Center for Advancing Translational Sciences [NCATS] NIH Chemical Genomics Center [NCGC] U.S. Environmental Protection Agency [EPA] National Institutes of Environmental Health Sciences [NIEHS] National Toxicology Program [NTP] U.S. Food and Drug Administration [FDA] Tox21 Assay Overview: The Glucocorticoid receptor (GR) is one of the members of the nuclear receptor family of ligand-dependent transcription factors. GR plays a critical role in carbohydrate, protein and lipid metabolisms and programmed cell death. CellSensor GR-bla HeLa cell line (Invitrogen) contains a beta-lactamase reporter gene under the control of the glucocorticoid response element stably integrated into HeLa cells, a cervical cancer cell line that expresses glucocorticoid receptor. The activation of the reporter gene under culture conditions can be detected by fluorescence intensity. This cell line has been used to screen the Tox21 10K compound library and to identify the compounds that activate the GR signaling.
Tox21 Assay Protocol Summary: The GR-bla HeLa cells were dispensed at 1500 cells/6 ul/well in 1536-well black wall/clear bottom plates using a Multidrop Combi (ThermoFisher Scientific, Waltham, MA) dispenser. After the assay plates were incubated at a 37 C/5% CO2 incubator for 4 hours, 23 nL of compounds dissolved in DMSO, positive controls or DMSO only was transferred to the assay plate by a pintool station (Kalypsys, San Diego, CA). The plates were incubated at 37 C for 18 hours. After 1 uL of LiveBLAzerTM B/G FRET substrate was added using a Flying Reagent Dispenser (Aurora Discovery, San Diego, CA), the plates were incubated at room temperature for 2 hours, and fluorescence intensity was measured by an Envision plate reader (PerkinElmer, Shelton, CT).
(Quantitative high-throughput screening tests each substance at several concentrations.)
As to `CCCCOC(=O)CCCCCCCCC(=O)OCCCC`, the “activation” value is -0.176%. Turning to `Cn1cnc2c1c(=O)[nH]c(=O)n2C`, the “activation” value is -0.839%. Take `O=C(OCc1ccccc1)c1ccccc1`: the Potency entry was “inactive”. For the molecule `COC(=O)c1ccc(C=O)cc1`, the Potency entry is “inactive”. For `CCOC(=O)C(C)(C)Oc1ccc(Cl)cc1`, the Potency result was “inactive”.

With `N[C@@H](Cc1c[nH]c2ccccc12)C(=O)O`, the Potency entry is “inactive”.

On to `CC(=O)Oc1ccccc1C(=O)O`, for which the Potency result was “inactive”. With `NC(=O)OCC(COC(N)=O)c1ccccc1`, the Potency entry was “inactive”.

As for `c1ccc2[nH]c(-c3cscn3)nc2c1`, the Potency entry was “inactive”.

As to `O=c1cc[nH]c(=O)[nH]1`, the Potency result was “inactive”.

Turning to `CCc1cc(C(N)=S)ccn1`, the Potency entry is “inactive”.

`CCCCCCCC(=O)OCC(O)CO` (stereo not given): the Potency entry is “inactive”. Same read-out and setting: for `CC(C)=CCC/C(C)=C/CO` the value was “inactive”; for `Cc1c(N(C)C)c(=O)n(-c2ccccc2)n1C`, “inactive”; for `C=CCOC(=O)CC(C)C`, “inactive”.

As to `C1CNCCN1`, the Potency result is “inactive”. In the case of `CCCCCCCCCCCCCCCCCC(=O)OCC(O)CO` (stereo not given), the Potency result was “inactive”. As to `Cc1ccc(O)c(-n2nc3ccccc3n2)c1`, the Potency entry was “inactive”. On to `COc1ccc(O)cc1`, for which the Potency entry was “inactive”. With `C#C[C@]1(O)CC[C@H]2[C@@H]3CCC4=CC(=O)CC[C@@H]4[C@H]3CC[C@@]21CC`, the “activation” value is -11.4%. `O=C(O)CCCCC1CCSS1` (stereo not given): the Potency result is “inactive”. `COC1=CC(=O)C[C@@H](C)[C@]12Oc1c(Cl)c(OC)cc(OC)c1C2=O`: the Potency entry is “inactive”. Take `CCCCOCCOCCSC#N`: the Potency entry is “inactive”. Turning to `COC(=O)c1ccc(O)cc1`, the Potency result was “inactive”. Consider `CC(=O)CCC(C)C`, for which the Potency result was “inactive”. Same read-out and setting: with `NC(N)=NC(N)=NCCc1ccccc1` the entry was “inactive”. In the case of `CCCCCCCCCCCCCC(=O)OC(C)C`, the Potency result is “inactive”. Regarding `CN(C)Cc1cc(CN(C)C)c(O)c(CN(C)C)c1`, the Potency result is “inactive”. On to `OCCCc1ccccc1`, for which the Potency result was “inactive”. In the case of `C=C(C)OC(C)=O`, the Potency result is “inactive”. Regarding `NC(=O)c1ccc([N+](=O)[O-])cc1Cl`, the Potency result is “inactive”. For the molecule `COCC(C)N` (stereo not given), the Potency entry was “inactive”.

As to `COc1ccccc1O`, the Potency result was “inactive”.

On to `COc1ccc(C(=O)c2ccccc2)c(O)c1`, for which the Potency entry was “inactive”. Same read-out and setting: with `NC(=O)N/N=C/c1ccc([N+](=O)[O-])o1` the entry was “inactive”; with `CCCCOCCOCCOC(C)=O`, “inactive”. The same measure, in the same setting: with `Cc1c(N(C)CS(=O)(=O)O)c(=O)n(-c2ccccc2)n1C` the entry was “inactive”. Take `Cc1cnc(NC(=O)C2=C(O)c3ccccc3S(=O)(=O)N2C)s1`: the Potency result was “inactive”. Same read-out and setting: with `NCCNc1cccc2ccccc12` the entry was “inactive”; with `C[C@]12CC[C@@H]3c4ccc(O)cc4C[C@@H](CCCCCCCCCS(=O)CCCC(F)(F)C(F)(F)F)[C@H]3[C@@H]1CC[C@@H]2O` (stereo not given in full), “inactive”.
